# An excerpt weighted towards active compounds, which were near 5.5% of everything screened.
# Mito fusion act: inhibitors of mitochondrial division or activators of mitochondrial fusion; S. cerevisiae fusion-defective mutant growth rescue, CellTiterGlo 48 h; Potency, µM (titrated, usually from 46.1 µM), without a hit: at the highest dose growth rescue (activation), usual class: activators; 320,000 tested, 0.23% active; further: % of control where 0% means no effect; nearly all actives have a fitted effect of over 45% in size
#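 Yeast fusion mutant, YPEG (non-fermentable carbon), compound, 48 h at 37C non-permissive; CellTiterGlo added, 10 min RT, luminescence read. Rescued growth = division inhibition.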
# Gal4-VP16 FLuc: counter-screen for ROR gamma inhibitors: Gal4-VP16 reporter. Drosophila S2 Gal4-VP16 UAS-luciferase, luminescence, 20 h. Potency, µM (series often up to 53.6 µM), inactives show top-dose activity, negative = inhibition, hits mostly inhibitors. 310,000 tested, 3.5% active. AID 2546;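 further: Gal4-VP16 expression switched on by copper sulfate through the metallothionein promoter; on the % scale 0 is the no-effect control and ±100 the full control effect; nearly all actives have a fitted effect of over 50% in size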
# uPA surface inh: blocks generation of uPA at the cell surface | 330,000 tested, 0.31% active | cell surface uPA generation assay, qHTS | Potency, µM (series often up to 38.3 µM), for the others: at the top dose activity change, negative = inhibition, usual class: inhibitors; active means well fitted inhibition curve with a large enough effect; inconclusive means small, poorly fitted or top-dose-only effect; inactive means no such curve, though single readings can be large or run the other way; tested in mouse RAW 264.7 cells; further: on the % scale 0 is the no-effect control and ±100 the full control effect; nearly all actives have a fitted effect of over 55% in size
# Chronic BCR inh: inhibitors of chronic active B-cell receptor signaling; 340,000 tested, 0.05% active; ABC-DLBCL IkBa-CBG/CBR reporter, luminescence ratio, 4 h; Potency, µM (highest dose often 46.1 µM), inactives show at the highest dose activity change, negative = inhibition, actives largely listed as inhibitors; AID 493014; active means well fitted inhibition curve with a large enough effect in the signal ratio, with a control signal flat, not every such curve was filed as active; inconclusive means small, poorly fitted or top-dose-only effect, or effect the other way, or a change in a side signal; the % refers to the signal ratio;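 further: plate controls were basal doxycycline-induced cells for no effect and cells given 10 µM MG132 for full effect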
#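 Cell line TMD8 (human ABC DLBCL), stably expressing tet-inducible CBG68-IkBa fusion and CBR; IMDM/0.5% FBS; cpd up to 46 uM; dox induction, 4 h, 37C/5% CO2; dual luminescence; green/red ratio; MG132 control.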
# a7 integrin act: integrin-mediated muscular dystrophy alleviation activation; 350,000 tested, 0.064% active; alpha7betagal myoblasts, beta-gal FDG fluorescence, 48 h; Potency, µM (titrated, usually from 38.3 µM), inactives show top-dose activation, most hits filed as activators;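 further: 100% = response of the positive control SU9516; nearly all actives have a fitted effect of over 60% in size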
#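 Alpha7betagal+/- myoblasts (passage 13) were plated 16-24 hr, then exposed to compounds (1:260 dilution of DMSO stock) for 48 hours at 37C. After MPER lysis, β-galactosidase reporter activity was read as FDG fluorescence (ex 480/em 540) after 30 minutes.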
# RORg inh: blocks mouse ROR gamma transcriptional activity. P51450. Drosophila S2 Gal4-RORgamma UAS-luciferase reporter, 20 h. Potency, µM (top dose mostly 53.6 µM), for inactives: top-dose activity change, negative = inhibition, actives largely listed as inhibitors. 310,000 tested, 5.4% active; further: on the % scale 0 is the no-effect control and ±100 the full control effect; nearly all actives have a fitted effect of over 60% in size
# Target sequence (P51450 whole entry, looked up, the tested form may be a part): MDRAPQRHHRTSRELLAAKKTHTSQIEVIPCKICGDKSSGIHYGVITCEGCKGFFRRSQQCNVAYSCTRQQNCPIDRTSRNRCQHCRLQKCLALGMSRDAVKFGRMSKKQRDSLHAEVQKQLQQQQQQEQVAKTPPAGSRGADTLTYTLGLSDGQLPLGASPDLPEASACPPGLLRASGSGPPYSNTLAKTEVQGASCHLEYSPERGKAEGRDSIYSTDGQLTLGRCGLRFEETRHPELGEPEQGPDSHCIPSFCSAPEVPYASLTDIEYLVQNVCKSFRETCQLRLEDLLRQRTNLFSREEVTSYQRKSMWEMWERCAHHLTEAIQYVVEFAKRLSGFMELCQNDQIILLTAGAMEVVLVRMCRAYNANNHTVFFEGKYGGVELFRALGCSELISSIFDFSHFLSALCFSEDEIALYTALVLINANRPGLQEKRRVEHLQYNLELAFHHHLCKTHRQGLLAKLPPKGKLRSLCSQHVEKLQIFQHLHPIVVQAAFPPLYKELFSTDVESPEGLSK
#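 Schneider cells (Drosophila), stable Gal4 DBD–ROR gamma + UAS-luc; 1 hr cmpd preincubation; Cu2+ induction 700 uM final; 20 hr ambient; luminescence.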
# * hit, by the source's call; ? = inconclusive; nt = not tested or not shown; [ ] = dose if it differs, or a comment. Unless noted, the call rests on the fitted dose curve; in most records, active means well fitted curve in the direction sought with a large enough effect; inconclusive means small, poorly fitted or top-dose-only effect, or another doubt; inactive means no such curve, though single readings can be large; an effect the other way counts as inactive or inconclusive. Potency means the concentration at half of the fitted maximal effect.
SMILES,Mito fusion act,Gal4-VP16 FLuc,uPA surface inh,Chronic BCR inh,a7 integrin act,RORg inh
COC(OC)[C@@H](C)[C@H](OC)[C@@H](C)[C@H](OC)c1ccccc1,nt,-2%[10 µM],nt,nt,nt,-12%[10 µM]
COc1ccc([C@@H]2CC(=O)c3c(O)cc(O[C@@H]4O[C@H](CO)[C@@H](O)[C@H](O)[C@H]4OC4O[C@@H](C)[C@H](O)[C@@H](O)[C@H]4O)cc3O2)cc1O (stereo not given in full),nt,-1%,nt,nt,nt,0%
CCN(CC(=O)Nc1ccc(N2CCOCC2)cc1)Cc1nc2ccccc2c(=O)[nH]1,4%,13µM*,1%,0%,-14%,4µM*
O=C(/C=C1\C(=O)Nc2ccccc21)/C=C1\C(=O)Nc2ccccc21,-6%,10µM*,?,?,-14%,13µM*
O=C(NC(=S)NC1CCCc2ccccc21)c1ccc(F)cc1 (stereo not given),4%,16µM*,nt,?,?,8.9µM*
COCCn1c(=S)[nH]c2cc(C(=O)N3CCN(C4CCCCC4)CC3)ccc2c1=O,nt,nt,nt,nt,-12%,nt
Cc1cc(C)cc(NC(=S)N=Nc2c(O)n(C)c3ccc(S(=O)(=O)N4CCOCC4)cc23)c1,9%,-90%,-6%,?,-36%,?
CN(C)C=Nc1ccc2nc3c(cc2c1)[nH]c1ccccc13,-3%,?,?,3%,-19%,?
CC(=O)c1c(C)[nH]c(C(=O)OCCCCN2C(=O)c3ccccc3C2=O)c1C,0%,8.9µM*,-4%,13%,-54%,?
O=C(NN1CCOCC1)c1cc(-c2cccs2)nc2ccccc12,0%,-16%,0%,9%,-5%,0%
COc1ccc(OC)c(NC(=S)N2CCN(c3ccccn3)CC2)c1,-4%,5%,5%,-2%,7%,-18%
COCCn1c(-c2ccccc2F)n[nH]c1=S,11%,-1%,3%,7%,-23%,8%
CC(C)C[C@H](NC(=O)[C@H](CO)NC(=O)[C@H](C)NC(=O)[C@H](CCCN=C(N)N)NC(=O)[C@H](CCCN=C(N)N)NC(=O)[C@@H](N)CC(C)C)C(=O)NCC(=O)O,nt,2%,nt,nt,nt,-9%
COc1ccccc1OCC(=O)NC1CC(C)(C)NC(C)(C)C1,0%,8%,6%,0%,16%,-21%
Cc1cc(C)n(-c2ccc(C(=O)C(C#N)c3nc4ccccc4n3C)cc2)n1 (stereo not given),1%,8.9µM*,5%,-1%,-3%,3.2µM*
CCOc1ccc(S(=O)(=O)Nc2cccc(OC)c2)cc1,4%,18µM*,nt,?,23%,-31%
Cc1ccc(O)c2ncccc12,nt,8.9µM*,nt,nt,nt,5µM*
Cc1cc(C)n(-c2nnc(C)n2N)n1,-1%,4%,3%,3%,?,-1%
Cc1ccccc1NS(=O)(=O)c1ccc2[nH]cc(C(=O)NC(C)c3ccccc3)c(=O)c2c1 (stereo not given),nt,nt,nt,3%,nt,nt
O=C(Nc1ccc2ccccc2c1)c1onc2c1CCCC2,1%,?,-5%,?,-17%,14µM*
Cc1ccc2nc(-c3ccccn3)c(NC3CCCC3)n2c1,-2%,-2%,-2%,-8%,-48%,4%
CCC(C)n1c(SCC(=O)NC2CCCC2)nc2ccccc2c1=O (stereo not given),18%,nt,-1%,1%,-12%,nt
O/N=C/c1ccccc1OCc1ccccc1Cl,-1%,-5%,-1%,?,-9%,-18%
COc1ccc2nc(Nc3nc(CSc4nc5ccccc5[nH]4)cc(=O)[nH]3)nc(C)c2c1,-4%,5µM*,-7%,-11%,-39%,5.6µM*
Cc1ccc(N2CC(C(=O)Nc3ccc(Br)cc3)CC2=O)cc1 (stereo not given),-8%,nt,nt,?,nt,nt
SMILES,Mito fusion act,Gal4-VP16 FLuc,uPA surface inh,Chronic BCR inh,a7 integrin act,RORg inh
C/C(=C\C(=O)c1ccc(Br)cc1)NNC(=O)c1ccc(O)cc1,0%,4.5µM*,-13%,?,-3%,5µM*
CC(C)(C)C(=O)NC(=S)NCCc1ccccc1,-4%,?,1%,15%,33%,8.9µM*
COc1ccccc1C(=O)NNC(=O)C(=O)Nc1ccc(C)cc1,?,3%,2%,?,-25%,11µM*
O=C(Nc1nonc1-c1ccc(Cl)cc1)c1ccccc1,-5%,?,5%,3%,-14%,11µM*
CC1=CC(C)(C)N2C(=O)C(=O)c3cc(OC(=O)c4ccco4)cc1c32,-8%,11%,-11%,11µM*,-38%,34%
CCN(CC)c1ccc2cc(/C(N)=N/NC(=O)c3cccs3)c(=O)oc2c1,3%,30%,nt,-6%,nt,-12%
Cc1ccc(N)cc1O,-6%,14%,-7%,-8%,nt,-4%
CC(=O)c1cc(-c2ccc(F)cc2)n(CC(=O)NC2CCCCCC2)c1C,nt,nt,nt,4%,nt,nt
O=C1CC(Sc2nnc(-c3ccccc3)o2)C(=O)N1c1ccccc1 (stereo not given),3%,4µM*,0%,?,-64%,1.3µM*
COc1cccc(/C=C/c2ccc3cccc(O)c3n2)c1OC,11%,5.6µM*,-6%,?,-57%,2.8µM*
Cc1ccc(-c2c(C(=O)N/N=C/c3ccco3)nnn2-c2nonc2N)cc1,16%,?,-2%,?,21%,6.3µM*
NNC(=O)c1cc(-c2ccc(N)cc2)nc2ccc(Br)cc12,-1%,?,1%,4%,-24%,10µM*
c1ccc(SCc2nc(-c3ccncc3)no2)cc1,1%,11µM*,1%,9%,-7%,?
COc1ccc(/C=C(/NC(=O)c2ccco2)C(=O)N2CCOCC2)cc1,-1%,-1%,0%,6%,1%,-1%
O=C(Cc1cccs1)NCc1ccco1,-1%,15%,1%,?,20%,21%
Fc1ccc(-c2cc(C(F)(F)C(F)F)[nH]n2)cc1,2%,13µM*,-4%,2%,2%,2%
CC(C)C(NC(=O)c1cccc(S(=O)(=O)N2CCOCC2)c1)C(=O)NCc1ccc(Cl)cc1 (stereo not given),-2%,nt,?,6%,-5%,nt
COc1ccc(CCN2C(=O)CN(C3CCC(C)CC3)C(=O)C2c2ccc(OC(C)C)c(OC)c2)cc1OC (stereo not given),-4%,nt,nt,5%,nt,nt
C=CC[C@@H](CC(=O)N[C@H](CO)Cc1ccccc1)C(=O)N[C@H](COC(=O)[C@@H](CC=C)Cc1ccc(F)cc1)Cc1c[nH]c2ccccc12,nt,nt,?,?,-38%,nt
CC1(C)CC[C@]2(C(=O)O)CC[C@]3(C)C(=CCC4[C@@]5(C)CC[C@H](O)C(C)(C)C5CC[C@]43C)C2C1 (stereo not given in full),-7%,2%,6%,0%,28%,6.3µM*
O=S(=O)(CCSc1ccccn1)c1nc2ccccc2s1,-12%,?,?,0%,-55%,13µM*
CC1=C/C(=N\NC(=O)c2cccs2)CC(C)(C)C1,-1%,11µM*,8%,5%,0%,6.3µM*

# Screens (PubChem BioAssay)
